High-throughput results (PubChem BioAssay)
Most compounds without a hit are left out; they make up all but 4.1% or so of the library.
DAX1 inh-1: inhibits human nuclear receptor DAX1 | P51843 | inhibition, % at 6.75 µM | AID 504766 | HEK293 Gal4-DAX1 luciferase reporter, luminescence | 0.99% of 340,000 active;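 active = inhibition above the mean over all tested compounds plus 3 SD, cut at about 4.2% in these data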;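 also: 0% = DAX1-transfected cells with DMSO and 100% = empty-vector control cells with DMSO; inhibition shows as a rise in luminescence from relieved DAX1 repression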
Target sequence (P51843 207-470 limits assumed): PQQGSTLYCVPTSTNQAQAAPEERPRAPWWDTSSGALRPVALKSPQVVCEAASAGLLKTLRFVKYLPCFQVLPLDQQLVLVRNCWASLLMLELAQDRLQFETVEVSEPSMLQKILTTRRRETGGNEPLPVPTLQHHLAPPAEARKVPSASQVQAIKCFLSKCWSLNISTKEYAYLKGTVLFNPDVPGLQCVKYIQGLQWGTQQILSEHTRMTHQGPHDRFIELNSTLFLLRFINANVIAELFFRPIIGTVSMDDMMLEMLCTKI
hgDAF12 agonist: activates the H. glycines DAF-12 receptor ligand-binding domain; HEK293 GAL4-hgDAF12 UAS-luciferase reporter, agonist luminescence; normalized to butyrate control; activation, % at 6.8 µM; 1.8% of 370,000 active; AID 687014;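 active = activation above a cutoff set at the mean of all screened compounds plus 3 SD, cut at about 10% in these data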;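 also: 0% = DMSO wells and 100% = sodium butyrate wells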
ssDAF-12 act: activators of S. stercoralis DAF-12 nuclear receptor; 1% of 370,000 active; HEK293 ssDAF-12/GRIP1 lit1-tk-luc reporter, luminescence; % of 3 µM dafachronic acid response; activation, % at 6.8 µM;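 active = activation above the mean over all tested compounds plus 3 SD, cut at about 0.9% in these data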;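 also: 0% = DMSO-only wells and 100% = 3 µM delta7-dafachronic acid wells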
DAX1 inh-2: inhibitors of DAX1 repression of SF-1 activated StAR promoter. AID 652010. 1.1% of 370,000 active. HEK293T StAR-luciferase reporter, SF-1/DAX-1 repression relief. inhibition, % at 6.8 µM;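 active = inhibition above the mean over all tested compounds plus 3 SD, cut at about 3.6% in these data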;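 also: 0% = DAX-1 cells with DMSO and 100% = cells lacking DAX-1 with DMSO; higher inhibition means more luminescence from relief of DAX-1 repression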
hcDAF-12 act: H. contortus DAF-12 activation, primary screen; HEK293 hcDAF-12 lit1-tk-luc reporter, luminescence; 0% DMSO, 100% Δ7-dafachronic acid; activation, % at 6.8 µM; 1.4% of 370,000 active; AID 652067;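 active = activation above the mean of all tested compounds plus 3 SD, cut at about 5.5% in these data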;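 also: 100% = response to 3 µM Δ7-dafachronic acid high control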
DAX1 inh confirm: confirmation of human DAX1 (NR0B1) inhibitors; HEK293T StAR-promoter luciferase reporter, SF-1/DAX-1 repression; inhibition, % at 6.8 µM; 87% of 2,400 active; shares compounds with DAX1 inh-2;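 active = inhibition above the average of every tested compound plus 3 SD, cut at about 3.8% in these data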;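 also: 0% = DAX-1 cells with DMSO and 100% = no DAX-1 control cells with DMSO; active compounds raise luminescence by relieving repression of the StAR reporter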
SF1 AF2mut Luc: nonselective inhibitor or artifact in SF-1 mutant DAX1 counter-screen | shares compounds with DAX1 inh-2 | HEK293 StAR-luciferase, SF-1 AF2 mutant, luminescence | inhibition, % at 6.8 µM | 78% of 2,400 active | AID 652136;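 active = inhibition above the mean of all tested compounds plus 3 SD, cut at about 3% in these data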;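 also: 0% = DAX-1 transfected cells with DMSO and 100% = cells without DAX-1 with DMSO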
* = called active by the depositor; . = no result given.

SMILES	DAX1 inh-1	hgDAF12 agonist	ssDAF-12 act	DAX1 inh-2	hcDAF-12 act	DAX1 inh confirm	SF1 AF2mut Luc
COc1cc(OC)cc(C(=O)Nc2ccc3c(c2)n(C)c(=O)n3C)c1	0.9	-2.5	-0.4	0.1	-1.2	.	.
COC(=O)COc1ccc2c(=O)c(-c3ccccc3)coc2c1	1.3	-2.4	-0.5	-0.1	-2.3	.	.
O=C(Nc1ccc(F)cc1F)c1ccc2c(=O)n3c(nc2c1)CCC3	0.5	12.7*	-0.1	10.6*	3.2	7.9*	6.5*
Cc1cc(SCC(=O)c2ccccc2)nc(=O)[nH]1	1.9	5.6	-0.2	1.6	5.5	.	.
CN(C)c1cccc(C(=O)N/N=C/c2ccccc2F)c1	-2.3	12.1*	0.3	8.5*	3.6	8.7*	1.0
CCOc1ccc(Cl)cc1-c1cc(C(=O)NC2CCCCC2)[nH]n1	.	4.5	-0.8	-0.6	-0.9	.	.
Cc1[nH]nc2c1C(c1ccc(Br)cc1)N(c1ccccc1)C2=O (stereo unspecified)	.	-3.6	-1.2	0.5	-0.3	.	.
O=C1c2ccccc2C(=O)N1CCOc1ccccc1Cl	0.5	9.9	-0.2	8.0*	2.4	3.8*	4.3*
COC(=O)C1=C(C)N(Cc2ccccc2C(F)(F)F)C(=NCc2ccccc2C(F)(F)F)NC1c1ccc(F)cc1 (stereo unspecified)	.	-0.7	-1.3	0.6	-0.1	.	.
Cc1ccnc(NC(=O)c2cccc(S(=O)(=O)N3CCOCC3)c2)c1	0.4	10.9*	-0.2	6.1*	3.3	4.7*	2.8
Nc1ccc(CSc2ccc(Cl)cc2)c(Cl)c1	2.6	11.0*	-0.4	7.3*	3.2	12.6*	7.6*
Cc1cnc(NC(=O)Nc2ccc(Cl)cc2)s1	3.7	8.2	0.0	6.0*	5.8*	14.4*	6.8*
CCOc1cccc2cc(-c3csc(NC(=O)CCC(=O)NCCN4CCCCC4C)n3)c(=O)oc12 (stereo unspecified)	2.6	23.4*	0.7	6.5*	5.4	13.8*	7.0*
CCOC(=O)[C@@]12CN(C(=O)OC(C)(C)C)CC=C1N(Cc1ccc(OC)cc1)C(=O)[C@H]2CC(=O)NCC1CCCCC1	.	1.8	-1.5	-1.1	-3.6	.	.
O=C(Nc1ccc2c(c1)OCCO2)c1ccccc1F	-1.6	11.1*	0.8	4.8*	5.7*	13.9*	6.2*
Cc1ccc(OCC(=O)Nc2ccc3c(c2)OCO3)c(C)c1	0.8	13.0*	-0.8	6.5*	3.5	7.2*	5.7*
CC(=O)c1ccc2noc(-c3ccc(C)cc3)c2c1	-0.6	3.5	-1.2	0.3	0.0	.	.
CN(CCc1ccccc1)C(=O)c1cccc(NC(=O)Cc2cccc(NC(=O)C3CCCN(C(=O)C4CCCC4)C3)c2)c1 (stereo unspecified)	-2.2	-1.1	-0.8	-1.7	-0.1	.	.
CCCN1CCN(C(=O)c2cc3c(s2)-c2ccccc2OC3)CC1	1.4	4.8	0.3	5.4*	3.7	9.9*	5.2*
Cc1ccc(N=C/C(C(=O)C(F)(F)F)=C(\O)c2cccs2)cc1	-2.7	5.4	0.5	4.5*	6.5*	18.4*	6.2*
COc1ccccc1-c1nnc2n1N=C(c1ccc3c(c1)OCO3)CS2	.	-2.9	-1.2	4.7*	-4.5	10.9*	-5.5
CCN(c1ccccc1C)S(=O)(=O)c1nnc(NC(=O)c2ccco2)s1	0.5	-0.7	-0.8	4.8*	-1.6	0.3	0.0
C[C@@H]1CN([C@@H](C)CO)C(=O)CCCn2nncc2CO[C@H]1CN(C)C(=O)Nc1ccc(-c2cccs2)cc1	-0.1	-3.1	-1.3	0.1	0.7	.	.
Cc1cc(C(=O)COC(=O)c2ccc(O)cc2)c(C)n1-c1ccccc1F	0.6	-0.4	-1.7	0.4	0.5	.	.
Cc1nc(C)c(-c2csc(Nc3ccccn3)n2)s1	-0.7	6.1	0.3	0.2	3.9	.	.
Fc1ccc(-c2nc3ccc(Br)cn3c2Cc2cccc(F)c2)cc1	.	4.7	-0.9	3.5	3.9	.	.
Cc1cc(C)c(C(=O)CN2C(=O)NC3(CCC(C)CC3)C2=O)cc1C (stereo unspecified)	-0.7	1.2	-1.8	0.7	0.3	.	.
Cc1ccc2nc(N(CCCN(C)C)C(=O)c3ccc4ncsc4c3)sc2c1	0.4	6.6	-0.6	6.4*	2.8	10.6*	7.8*
